# Data reported in PubChem BioAssay (NCI).
# About 79,000 compounds went through this panel and 15% of them were active in at least one assay; those are over-represented in the sample as a whole. A number with no mark means an inactive call. The source made the active and inactive calls. No stated cut-off is given here; in the data, active means growth inhibition above about 70%; inactive means the rest.
# What was measured:
# [1] = NCI Yeast Anticancer Drug Screen. Data for the rad50 strain (AID 155);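 further: 0% = growth of vehicle-only cultures of the same strain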; settings: S. cerevisiae rad50 strain growth inhibition, stronger effect = higher value
# Summary of the method: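 Compounds were tested on a yeast strain with an engineered DNA damage repair alteration; the reported value is growth inhibition normalised to vehicle treatment.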
# [2] = NCI Yeast Anticancer Drug Screen. Data for the mec2-1 strain (AID 157); settings: S. cerevisiae mec2-1 strain, stronger effect = higher value
# Summary of the method: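 mec2-1 yeast strain, carrying an alteration in DNA damage repair or cell cycle control, was exposed to compounds; growth inhibition was measured relative to vehicle-treated controls.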
# [3] = NCI Yeast Anticancer Drug Screen. Data for the sgs1 mgt1 strain (AID 161);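 further: 0% = growth of cultures given vehicle only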; settings: S. cerevisiae sgs1 mgt1 strain, stronger effect = higher value
# Summary of the method: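 This yeast growth screen uses a strain with defined DNA-repair lesions; compound-treated growth is compared with vehicle-treated growth.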
# [4] = NCI Yeast Anticancer Drug Screen. Data for the cln2 rad14 strain (AID 165);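 further: 0% = growth equal to vehicle treated cultures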; settings: S. cerevisiae cln2 rad14 strain, stronger effect = higher value
# Summary of the method: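 Yeast carrying cln2 and rad14 alterations (cell cycle control and DNA damage repair) were exposed to compounds. Growth inhibition was measured against vehicle-treated controls.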
# [5] = NCI Yeast Anticancer Drug Screen. Data for the bub3 strain (AID 167); settings: S. cerevisiae bub3 mutant strain, stronger effect = higher value
# Summary of the method: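 Growth of a checkpoint-deficient yeast mutant is measured after compound exposure. Values represent inhibition relative to vehicle.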
# [6] = NCI Yeast Anticancer Drug Screen. Data for the mlh1 rad18 strain (AID 175); settings: S. cerevisiae mlh1 rad18 strain growth inhibition, stronger effect = higher value
# Summary of the method: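 Growth inhibition of the yeast strain was measured after compound exposure and expressed relative to vehicle-treated controls. The strain carries defined defects in DNA damage repair.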
# [7] = at 5.0 µM (retest, dose inferred, filed as 0.5)
# [8] = at 50.0 µM (retest, dose inferred, filed as 5.0)
SMILES,"growth inhibition [1, 7]","growth inhibition [1, 8]",growth inhibition ([1]; at 50.0 µM),"growth inhibition [2, 7] [%]","growth inhibition [2, 8]",growth inhibition ([2]; at 50.0 µM),"growth inhibition [3, 7]","growth inhibition [3, 8]",growth inhibition ([3]; at 50.0 µM),"growth inhibition [4, 7] [%]","growth inhibition [4, 8]",growth inhibition ([4]; at 50.0 µM),"growth inhibition [5, 7] [%]","growth inhibition [5, 8]",growth inhibition ([5]; at 50.0 µM),"growth inhibition [6, 7]","growth inhibition [6, 8]",growth inhibition ([6]; at 50.0 µM)
CN1C=Cc2ccccc2C1C(C1c2ccccc2C=CN1C)[N+](=O)[O-] (stereo not given),0%,5%,-5.6%,8,12%,-9.95%,-2%,56%,49%,2,7%,2.65%,-4,14%,15.8%,-11%,1%,-13.5%
COC(=O)c1c2oc3c(C(=O)OC)cccc3nc-2cc(N)c1=O,0%,19%,30.2%,22,56%,25.7%,6%,22%,8.8%,-5,-2%,-46.5%,49,59%,66.5%,3%,44%,22.5%
O=c1[nH]c2ccccc2c2oc3ccccc3c12,-14%,83% (active),63.5%,-10,71% (active),51.5%,-4%,69%,64.5%,18,32%,25.4%,-10,88% (active),46.5%,-18%,94% (active),68.3%
C[N+](C)(CCCCCCOc1c(Br)cc(Br)cc1Br)Cc1ccc(Br)o1,71% (active),99% (active),99.5% (active),38,100% (active),99.8% (active),84% (active),100% (active),99.8% (active),40,99% (active),99.2% (active),61,99% (active),99.8% (active),83% (active),99% (active),99.7% (active)
CC(O[Si](C)(C)C(C)(C)C)C(=O)Sc1ccccn1 (stereo not given),-1%,66%,95.3% (active),-9,97% (active),97.2% (active),-6%,54%,95.5% (active),-10,84% (active),85.9% (active),-6,99% (active),93.9% (active),-9%,48%,94.7% (active)
